FMDV antiviral – High Throughput Screening for Foot and Mouth Disease Virus Antivirals; AID 1159524, 2015; FMDV antiviral cell-based qHTS; Potency, µM (highest dose often 57.9 µM), hits mostly inhibitors; 410,000 tested, 1.2% active; calls by dose curve; tested in HEK293T cells; also: read-out not given here; nearly all actives have a fitted effect of over 45% in size
Vaccinia Venus – qHTS for Stage-Specific Inhibitors of Vaccinia Orthopoxvirus: Venus Reporter Primary qHTS; Vaccinia virus Venus reporter expression, fluorescence; Potency, µM (titrated, usually from 36.5 µM), usual class: inhibitors; 330,000 tested, 0.46% active; AID 720580, 2013; calls by dose curve; tested in A549 cells; also: nearly all actives have a fitted effect of over 30% in size
FBPA Giardia inh – qHTS Assay for Inhibitors of Fructose-1,6-bisphosphate Aldolase from Giardia Lamblia; purified Giardia FBPA; 290,000 tested, 0.71% active; Potency, µM (titrated, usually from 59.6 µM), actives largely listed as inhibitors; A8B2U2; AID 2451, 2010; active = well fitted inhibition curve with a large enough effect; inconclusive = small, poorly fitted or top-dose-only effect, or effect the other way; also: nearly all actives have a fitted effect of over 55% in size
Target sequence (A8B2U2 whole entry, looked up): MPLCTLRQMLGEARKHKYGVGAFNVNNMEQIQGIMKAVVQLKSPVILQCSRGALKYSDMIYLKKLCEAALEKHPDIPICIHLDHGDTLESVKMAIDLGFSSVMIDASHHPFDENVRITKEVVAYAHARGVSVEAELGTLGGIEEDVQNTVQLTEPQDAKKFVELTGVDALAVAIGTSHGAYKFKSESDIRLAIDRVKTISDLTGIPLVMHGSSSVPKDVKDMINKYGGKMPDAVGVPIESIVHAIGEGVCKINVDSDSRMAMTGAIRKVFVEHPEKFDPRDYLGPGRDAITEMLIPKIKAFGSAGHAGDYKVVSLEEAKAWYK
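Giardia FBPA (40 nM reagent) was preincubated 10 min at RT with compound (up to 57.5 uM final), then substrate plus GAPDH/TPI/NAD/arsenate coupling system with diaphorase/resazurin was added; resorufin fluorescence (525/598 nm) was read after 20 min.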
VACV mCherry inh – qHTS for Stage-Specific Inhibitors of Vaccinia Orthopoxvirus: mCherry Reporter Primary qHTS; Potency, µM (series often up to 36.5 µM), actives largely listed as inhibitors; 310,000 tested, 0.63% active; AID 720579, 2013; Vaccinia virus mCherry reporter infection, fluorescence; calls by dose curve; tested in A549 cells; also: nearly all actives have a fitted effect of over 35% in size
Numbers stand for hits; . = inactive; ? = inconclusive; / = not tested or not shown. Hits are enriched below; roughly 2.2% of the tested compounds scored in any of these assays.

SMILES | FMDV antiviral | Vaccinia Venus | FBPA Giardia inh | VACV mCherry inh
Cc1c(C#N)c(NC(=O)CCl)n(Cc2ccccc2)c1C | 11.2µM | ? | . | ?
Cc1c(Cl)cccc1NC(=O)Cn1c(=O)nc(-c2ccccc2)c2ccccc21 | 10µM | . | / | .
O=C(CCS(=O)(=O)c1ccc(Br)s1)Nc1cc(C(F)(F)F)cc(C(F)(F)F)c1 | ? | ? | / | 13µM
CN(C)S(=O)(=O)c1ccc(NC(=O)/C=C/c2ccccc2Cl)cc1 | . | . | . | ?
Cc1c(C#N)c(NC(=O)CCl)n(Cc2cccs2)c1C | 20µM | / | . | /
COC(=O)C1=C(C(=O)OC)C2OC1c1cc3ccccc3cc12 | 28.2µM | ? | / | .
CS(=O)(=O)c1nc([N+](=O)[O-])nn1CCCc1ccccc1 | 18µM | . | / | .
C=CC(=O)Nc1cccc(Oc2ncnc3[nH]cc(-c4cnc5ccccc5c4)c23)c1 | . | 11.2µM | / | ?
Cc1c(NC(=S)N/N=C\c2ccccc2O)c(=O)n(-c2ccccc2)n1C | . | ? | . | 12.6µM
C=C1C(=O)O[C@@H]2C3OC3(C)CC/C=C(\C)CC[C@@H]12 (stereo partly drawn) | / | / | . | /
COc1cccc(Nc2nc(N)nc(CCl)n2)c1 | . | ? | . | 10µM
Cc1cccc(NC(=O)CCc2ccc(N3C(N)=NC(N)=NC3(C)C)cc2)c1 | . | ? | / | 5.62µM
CC(C)c1cccc(-c2ccc3c(c2)S(=O)(=O)c2cccc(C(=O)NCc4ccccc4)c2C3=O)c1 | . | ? | / | .
CC(C)CC(=O)Nc1nc(-c2ccc(S(=O)(=O)N3CCOCC3)cc2)cs1 | 22.4µM | . | . | .
O=[N+]([O-])c1ccc(N2CCOCC2)c2cccnc12 | . | . | . | .
CN(C)c1ccc(N=Nc2nc3ccccc3n2C)cc1 | 3.98µM | / | . | /
COc1ccccc1-c1cc2c(c(OC)c1)OCCN(C(=O)Cn1nc(-c3ccccc3)c3ccccc3c1=O)C2 | . | . | / | .
COc1ccc(CCNC(=O)c2cc(-c3ccc(Cl)cc3)on2)cc1OC | . | . | / | .
Cc1ccc(CNc2nc(C)nc3sc4c(c23)CCC4)cc1 | ? | . | . | ?
O=C(c1ccc(S(=O)(=O)c2ccccc2Cl)c([N+](=O)[O-])c1)N1CCN(Cc2ccccc2)CC1 | 11.2µM | . | . | .
O=C1Nc2ccccc2C1Cc1ccccc1 (stereo not drawn) | . | . | ? | .
Cc1cc(Nc2cccc(F)c2)nc(NCc2ccccc2)n1 | ? | ? | . | 12.6µM
Cc1[nH]nc(C(F)(F)F)c1N=NN1CCOCC1 | 20µM | ? | / | ?
COc1ccc(-c2csc3ncnc(N4CCN(c5ccccc5O)CC4)c23)cc1 | ? | . | / | .
C=CCNC(=O)c1cnn2c1NC(=C)C=C2C | / | . | / | .
SMILES | FMDV antiviral | Vaccinia Venus | FBPA Giardia inh | VACV mCherry inh
O=C1C(Cl)=C(NCCCO)C(=O)c2ccccc21 | ? | . | ? | /
Cc1ccc(NC(=O)CSc2nc3ccc(NC(=O)c4ccco4)cc3s2)cc1 | . | . | / | .
COc1ccc(S(=O)(=O)N2CCN(Cc3ccccc3)CC2)c(C)c1 | . | / | . | /
CCOC(=O)c1cccc(NC(=O)COc2nsnc2N2CCOCC2)c1 | 25.1µM | . | . | .
CCC1CN(CCC(=O)NC2CCOC(C)(C)C2)Cc2cc(OC)ccc2O1 (stereo not drawn) | . | . | / | .
Cc1nonc1C(=O)N/N=C/c1ccc(O)cc1O | . | ? | . | 8.91µM
NC1=CC(=O)c2cccc3cccc1c23 | / | / | 20µM | /
COc1ccc(-c2nc3sc(CCNC(=O)Cc4ccccc4)c(C)n3n2)cc1 | . | . | / | .
